Assay [1] can be described thus: NCI Yeast Anticancer Drug Screen. Data for the rad50 strain (AID 155).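 Also: 0% = growth of vehicle-only cultures of the same strain.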 As to conditions: S. cerevisiae rad50 strain growth inhibition, stronger effect = higher value. An outline of the steps: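 Yeast carrying a defined DNA repair defect were exposed to test compounds, and growth was compared with vehicle-treated controls to give percent inhibition.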
Assay [2] can be described thus: NCI Yeast Anticancer Drug Screen. Data for the mec2-1 strain (AID 157). The note with it: S. cerevisiae mec2-1 strain, stronger effect = higher value. The essentials: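 Compounds were applied to mec2-1 yeast cells. Their growth was then compared with that of vehicle-treated cultures to give growth inhibition.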
Assay [3] in a line: NCI Yeast Anticancer Drug Screen. Data for the sgs1 mgt1 strain (AID 161).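 Also: 0% = growth of cultures given vehicle only.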 As to conditions: S. cerevisiae sgs1 mgt1 strain, stronger effect = higher value. An outline of the steps: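 Compounds are added to genetically altered yeast, and growth is compared with cultures given vehicle alone to give percent inhibition.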
Assay [4] in a line: NCI Yeast Anticancer Drug Screen. Data for the cln2 rad14 strain (AID 165).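 Also: 0% = growth equal to vehicle treated cultures.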 As to conditions: S. cerevisiae cln2 rad14 strain, stronger effect = higher value. The essentials: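 Strain: cln2 rad14 yeast, altered in cell cycle control and DNA damage repair. Read-out: growth inhibition vs vehicle.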
The nature of assay [5]: NCI Yeast Anticancer Drug Screen. Data for the bub3 strain (AID 167). The note with it: S. cerevisiae bub3 mutant strain, stronger effect = higher value. An outline of the steps:
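Compounds were applied to a genetically altered yeast strain carrying a cell-cycle control defect. Growth inhibition was scored against vehicle-treated controls.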

The nature of assay [6]: NCI Yeast Anticancer Drug Screen. Data for the mlh1 rad18 strain (AID 175). The note with it: S. cerevisiae mlh1 rad18 strain growth inhibition, stronger effect = higher value. The essentials:
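A repair-deficient yeast strain is exposed to test compound, and growth is scored relative to vehicle-treated controls.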

The mark [7] stands for this setting: at 5.0 µM (retest, dose inferred, filed as 0.5).
Setting [8] is: at 50.0 µM (retest, dose inferred, filed as 5.0).

Each structure is given as a SMILES string. Several values for one entry are separate records, joined by “and”; a condition that tells them apart may be missing. Equal values may be shown once. Compounds without any hit were thinned out: in the full panel of roughly 79,000, 15% have a hit. A number with no mark means an inactive call. Activity calls are given as the source filed them. Rule as the data show it: active = growth inhibition above about 70%; inactive = the rest.

Regarding `CN1CSC(=S)N(C)C1`, the growth inhibition was 21% in assay [1] (setting [7]); 95% (active) in assay [1] (setting [8]); 97.3% (active) in assay [1] (at 50.0 µM); 19% in assay [2] (setting [7]); 99% (active) in assay [2] (setting [8]); 99.5% (active) in assay [2] (at 50.0 µM). For the same compound, the growth inhibition is 17% in assay [3] (setting [7]); 97% (active) in assay [3] (setting [8]); 95.9% (active) in assay [3] (at 50.0 µM); 13% in assay [4] (setting [7]); 98% (active) in assay [4] (setting [8]); 94.3% (active) in assay [4] (at 50.0 µM). In addition, the growth inhibition was 4% in assay [5] (setting [7]); 96% (active) in assay [5] (setting [8]); 99.5% (active) in assay [5] (at 50.0 µM); 4% in assay [6] (setting [7]); 96% (active) in assay [6] (setting [8]); 95.7% (active) in assay [6] (at 50.0 µM).
Turning to `CCN(CC)CC(=O)O[C@]1(CC)C(=O)OCc2c1cc1n(c2=O)Cc2cc3ccccc3nc2-1`, the growth inhibition in assay [1] (setting [7]) was 93% (active); in assay [1] (setting [8]), 97% (active); in assay [1] (at 50.0 µM), 83.2% (active); in assay [2] (setting [7]), 58%; in assay [2] (setting [8]) it was 98% (active); in assay [2] (at 50.0 µM), 87% (active). Also, the growth inhibition was 45% in assay [3] (setting [7]); 97% (active) in assay [3] (setting [8]); 85.1% (active) in assay [3] (at 50.0 µM); 44% in assay [4] (setting [7]); 93% (active) in assay [4] (setting [8]); 62.5% in assay [4] (at 50.0 µM). For the same compound, the growth inhibition was 43% in assay [5] (setting [7]); 97% (active) in assay [5] (setting [8]); 81.5% (active) in assay [5] (at 50.0 µM); 91% (active) in assay [6] (setting [7]); 96% (active) in assay [6] (setting [8]); 85.6% (active) in assay [6] (at 50.0 µM).
Consider `S=C(SSC(=S)N1CCCCC1)N1CCCCC1`, for which the growth inhibition in assay [1] (setting [7]) is 50%; in assay [1] (setting [8]), 99% (active); in assay [1] (at 50.0 µM), 9.4% and 16.8%; in assay [2] (setting [7]), 55%; in assay [2] (setting [8]), 99% (active); in assay [2] (at 50.0 µM) it was 13.6% and 5.4%. The growth inhibition in assay [3] (setting [7]) is 48%; in assay [3] (setting [8]) it was 99% (active); in assay [3] (at 50.0 µM), 18.5% and 12.8%; in assay [4] (setting [7]), 55%; in assay [4] (setting [8]), 99% (active); in assay [4] (at 50.0 µM), 24.9% and 19.5%. Moreover, the growth inhibition is 70% (active) in assay [5] (setting [7]); 99% (active) in assay [5] (setting [8]); 9.8% and 4.25% in assay [5] (at 50.0 µM); 34% in assay [6] (setting [7]); 99% (active) in assay [6] (setting [8]); 54.8% and 12.6% in assay [6] (at 50.0 µM).
As to `[N-]=[N+]=NS(=O)(=O)c1cccc([N+](=O)[O-])c1`, the growth inhibition is 8% in assay [1] (setting [7]); 100% (active) in assay [1] (setting [8]); 80.2% (active) in assay [1] (at 50.0 µM); -17% in assay [2] (setting [7]); 100% (active) in assay [2] (setting [8]); 87.1% (active) in assay [2] (at 50.0 µM). Further, the growth inhibition in assay [3] (setting [7]) was -34%; in assay [3] (setting [8]) it was 99% (active); in assay [3] (at 50.0 µM) it was 89.1% (active); in assay [4] (setting [7]) it was 8%; in assay [4] (setting [8]), 99% (active); in assay [4] (at 50.0 µM) it was 90.8% (active). Further, the growth inhibition is -24% in assay [5] (setting [7]); 100% (active) in assay [5] (setting [8]); 90.8% (active) in assay [5] (at 50.0 µM); -5% in assay [6] (setting [7]); 100% (active) in assay [6] (setting [8]); 92.7% (active) in assay [6] (at 50.0 µM).
As for `O=[N+]([O-])C(Br)CO` (configuration not stated), the growth inhibition in assay [1] (setting [7]) is 2%; in assay [1] (setting [8]), 91% (active); in assay [1] (at 50.0 µM) it was 76% (active); in assay [2] (setting [7]) it was 2%; in assay [2] (setting [8]), 99% (active); in assay [2] (at 50.0 µM) it was 89% (active). Also, the growth inhibition in assay [3] (setting [7]) is 3%; in assay [3] (setting [8]) it was 94% (active); in assay [3] (at 50.0 µM), 79% (active); in assay [4] (setting [7]) it was 9%; in assay [4] (setting [8]), 95% (active); in assay [4] (at 50.0 µM), 84.8% (active). Further, the growth inhibition in assay [5] (setting [7]) is 7%; in assay [5] (setting [8]), 99% (active); in assay [5] (at 50.0 µM) it was 94% (active); in assay [6] (setting [7]), 4%; in assay [6] (setting [8]), 97% (active); in assay [6] (at 50.0 µM) it was 88.1% (active).
`[Cl][Pt+2][Cl].[NH-]C(c1ccccc1)C([NH-])c1ccccc1` (configuration not stated): the growth inhibition in assay [1] (setting [7]) is -11%; in assay [1] (setting [8]), 10%; in assay [1] (at 50.0 µM), -22.9% and 11%; in assay [2] (setting [7]) it was 2%; in assay [2] (setting [8]), -8%; in assay [2] (at 50.0 µM), -21.4% and 0.25%. Further, the growth inhibition in assay [3] (setting [7]) is -10%; in assay [3] (setting [8]) it was 9%; in assay [3] (at 50.0 µM), 19% and 2.15%; in assay [4] (setting [7]) it was -23%; in assay [4] (setting [8]) it was -10%; in assay [4] (at 50.0 µM) it was 18.6% and 21.9%. For the same compound, the growth inhibition was -9% in assay [5] (setting [7]); 4% in assay [5] (setting [8]); -2.7% and -2.2% in assay [5] (at 50.0 µM); -6% in assay [6] (setting [7]); 2% in assay [6] (setting [8]); -17.6% and 29.3% in assay [6] (at 50.0 µM).
`CN(CCC(N)CC(=O)NC1C=CC(n2ccc(N)nc2=O)OC1C(=O)O)C(=N)N` (configuration not stated): the growth inhibition in assay [1] (setting [7]) is 48%; in assay [1] (setting [8]), 95% (active); in assay [1] (at 50.0 µM), 91.8% (active); in assay [2] (setting [7]) it was 86% (active); in assay [2] (setting [8]) it was 98% (active); in assay [2] (at 50.0 µM), 92.8% (active) and 93.4% (active). For the same compound, the growth inhibition in assay [3] (setting [7]) was 42%; in assay [3] (setting [8]), 90% (active); in assay [3] (at 50.0 µM) it was 90.9% (active); in assay [4] (setting [7]) it was 88% (active); in assay [4] (setting [8]) it was 97% (active); in assay [4] (at 50.0 µM), 90% (active) and 90.2% (active). The growth inhibition in assay [5] (setting [7]) was 68%; in assay [5] (setting [8]) it was 96% (active); in assay [5] (at 50.0 µM), 91% (active) and 92% (active); in assay [6] (setting [7]) it was 72% (active); in assay [6] (setting [8]), 97% (active); in assay [6] (at 50.0 µM), 90.6% (active) and 90.7% (active).
`COC1=[C]([Hg][Br])C(OC)OC1OC` (configuration not stated): the growth inhibition in assay [1] (setting [7]) was 99% (active); in assay [1] (setting [8]) it was 99% (active); in assay [1] (at 50.0 µM), 99.6% (active); in assay [2] (setting [7]), 98% (active); in assay [2] (setting [8]), 99% (active); in assay [2] (at 50.0 µM) it was 99.5% (active). For the same compound, the growth inhibition was 99% (active) in assay [3] (setting [7]); 99% (active) in assay [3] (setting [8]); 99.5% (active) in assay [3] (at 50.0 µM); 98% (active) in assay [4] (setting [7]); 98% (active) in assay [4] (setting [8]); 98.8% (active) in assay [4] (at 50.0 µM). Moreover, the growth inhibition is 99% (active) in assay [5] (setting [7]); 99% (active) in assay [5] (setting [8]); 98.9% (active) in assay [5] (at 50.0 µM); 99% (active) in assay [6] (setting [7]); 99% (active) in assay [6] (setting [8]); 99.5% (active) in assay [6] (at 50.0 µM).
Take `ClCCN(CCCl)c1ccc(CN2CCCN(Cc3ccc(N(CCCl)CCCl)cc3Cl)C2c2ccncc2)c(Cl)c1`: the growth inhibition in assay [1] (setting [7]) was 2%; in assay [1] (setting [8]), 91% (active); in assay [1] (at 50.0 µM), 93.5% (active); in assay [2] (setting [7]), 4%; in assay [2] (setting [8]), 96% (active); in assay [2] (at 50.0 µM), 96.8% (active). Besides, the growth inhibition in assay [3] (setting [7]) is -4%; in assay [3] (setting [8]), 96% (active); in assay [3] (at 50.0 µM), 93.9% (active); in assay [4] (setting [7]), -5%; in assay [4] (setting [8]) it was 94% (active); in assay [4] (at 50.0 µM), 43.9%. Besides, the growth inhibition in assay [5] (setting [7]) is 0%; in assay [5] (setting [8]), 93% (active); in assay [5] (at 50.0 µM), 1.9%; in assay [6] (setting [7]), 9%; in assay [6] (setting [8]) it was 95% (active); in assay [6] (at 50.0 µM), 97.1% (active).

(Values after PubChem BioAssay (NCI).)
